Hit rate of the full screen: of about 52,000 compounds, about 4,300 (8.3%) were called active. The sample holds actives, similar compounds and a random draw of the others, so the mix is not that of the screen. Unmarked numbers belong to inactive results. No stated cut-off is given here; in the data, active means survival mostly below about 52% (no sharp cut-off); inactive means mostly above about 56%.
Tested on: DeltatarO mutant
Assay: growth inhibition of S. aureus wild type versus tarO mutant, primary screen, teichoic acid synthesis inhibitors, RN4220, OD600 (AID 463173)
Conditions: OD600, 18 h, stronger effect = lower value, screened at 18.75 µg/mL (by protocol)

Question: Which survival does the source give for `CCCN1C(=O)c2[nH]nc(-c3ccc(F)cc3)c2C1c1ccc(O)c(OCC)c1` (stereo unspecified) here?
Answer: 51%

Question: With `COC(=O)c1c(NC(=O)CCCOc2ccc(C(C)(C)C)cc2)sc2c1C(C(=O)OC)CC2` (stereo unspecified) as the compound, how does the survival read?
Answer: 3% (active)

Question: `CCOc1ccccc1NC(=O)c1cc2c(=O)[nH]c3ccccc3c2s1` was tested. Which survival did it give?
Answer: 60%

Question: `Cc1cc(OCCn2c(CCNC(=O)C3CCCCC3)nc3ccccc32)ccc1Cl` was tested. Which survival did it give?
Answer: 87%

Question: For `CC1CCCCN1C(=O)CSc1nc2ccccc2c(=O)[nH]1` (stereo unspecified), which survival is on record?
Answer: 82%

Question: For `COc1ccc(NC(=O)Cn2nc(C)c3nn(-c4ccc(Cl)cc4)c(C)c3c2=O)cc1`, which survival is on record?
Answer: 85%

Question: With `CN1CCc2c(sc(NC(=O)CSc3ccccc3)c2-c2nc3ccccc3s2)C1` as the compound, how does the survival read?
Answer: 73%

Question: With `Cc1nc2ccccn2c(=O)c1NC(=O)c1ccc(C(F)(F)F)cc1` as the compound, how does the survival read?
Answer: 0% (active)

Question: Which survival does the source give for `Cc1cc(C)n2c(Nc3ccccc3C)c(-c3cccs3)nc2n1` here?
Answer: 84%

Question: With `CCN(CC)c1cc(C)c2cc(NC(=O)c3cccc(F)c3)ccc2n1` as the compound, how does the survival read?
Answer: 42%

Question: How did the survival turn out when `CC(=O)c1cccc(NC(=O)c2nc(-c3ccccc3)n(-c3ccccc3)n2)c1` was run?
Answer: 56%

Question: Which survival does the source give for `Cc1cc(N2CCCC2)nc(SCC(=O)c2ccccc2)n1` here?
Answer: 77%

Question: For `CCOC(=O)c1c(NC(=O)c2cc3ccccc3c(=O)o2)sc2c1CCCC2`, which survival is on record?
Answer: 45% (active)

Question: `CCOc1ccc(-c2cc(C)n3nc(C(=O)Nc4cc(Cl)ccc4O)cc3n2)cc1` was tested. Which survival did it give?
Answer: 62%

Question: Which survival does the source give for `COc1cc(C(=O)OCc2cc(=O)n3nc(C(C)C)sc3n2)cc(OC)c1OC` here?
Answer: 99%

Question: With `Cc1ccc2nc3sc(C(=O)Nc4ccc(F)cc4)cc3cc2c1` as the compound, how does the survival read?
Answer: 37% (active)

Question: For `Cc1oc(-c2ccccc2)nc1Cn1c(=O)cc(-c2ccccc2)c2c(C)nn(C)c21`, which survival is on record?
Answer: 92%

Question: For `c1ccc(CNc2nc3ccccc3c3nc(-c4ccccc4)nn23)cc1`, which survival is on record?
Answer: 54%

Question: How did the survival turn out when `CCOC(=O)Cn1c(=N)n(Cc2ccc(C(C)(C)C)cc2)c2ccccc21` was run?
Answer: 103%

Question: Which survival does the source give for `Cc1ccc(S(=O)(=O)N2CCCc3cc(NC(=O)c4cccc(Cl)c4)ccc32)cc1` here?
Answer: 87%

Question: Which survival does the source give for `Cn1cc(-c2cc3n(n2)CCC(=O)N3CCCC(=O)NCc2ccc(Cl)cc2)c2ccccc21` here?
Answer: 122%

Question: For `Cc1oc(-c2cccc(Cl)c2)nc1CS(=O)(=O)CC(=O)NCc1ccccc1Cl`, which survival is on record?
Answer: 49%

Question: How did the survival turn out when `COc1ccccc1CNC(=O)c1ccc(Cn2c(SCc3ccccc3)nc3cccnc32)cc1` was run?
Answer: 37% (active)

Question: `Cc1ccccc1C(=O)OCc1cc(=O)n2nc(-c3cccs3)sc2n1` was tested. Which survival did it give?
Answer: 117%

Question: Which survival does the source give for `CCOc1ccccc1CNC(=O)CCCn1nc(C)c2sc3ccccc3c2c1=O` here?
Answer: 85%

Question: With `Cc1ccc2oc(=O)n(CCNC(=O)Nc3ccccc3Cl)c2c1` as the compound, how does the survival read?
Answer: 72%

Question: For `Cc1ccc(-c2noc(C3CC(=O)N(c4ccc5c(c4)OCCO5)C3)n2)cc1` (stereo unspecified), which survival is on record?
Answer: 46% (active)

Question: For `O=C(O)C1C2C=CC(C2)C1C(=O)N1CCN(Cc2ccccc2)CC1` (stereo unspecified), which survival is on record?
Answer: 59%

Question: How did the survival turn out when `Clc1ccc(-c2nnn3c2nc(NCc2ccc4c(c2)OCO4)c2ccccc23)cc1` was run?
Answer: 59%

Question: Which survival does the source give for `COCCNc1nc2c(c(=O)n(C)c(=O)n2C)n1Cc1c(F)cccc1Cl` here?
Answer: 57%

Question: How did the survival turn out when `COc1ccc(CCNC(=O)C(=O)NCC(c2ccco2)S(=O)(=O)c2cccs2)cc1` (stereo unspecified) was run?
Answer: 99%

Question: With `CC(C)OCCCNC(=O)CSc1c2c(nc3ccc(Cl)cc13)CCCC2` as the compound, how does the survival read?
Answer: 71%

Question: `COc1ccc(Cl)cc1NC(=O)NCCc1c(C)nn(C)c1C` was tested. Which survival did it give?
Answer: -1% (active)

Question: With `CCc1cccc(NC(=O)C2CCCN(c3ncccn3)C2)c1` (stereo unspecified) as the compound, how does the survival read?
Answer: 80%

Question: With `C=C(C)c1cccc(C(C)(C)NC(=O)N2CCCC2)c1` as the compound, how does the survival read?
Answer: 111%

Question: With `COc1ccc(NC(=O)CCc2nnc3n(Cc4ccc(C)cc4)c(=O)c4ccccc4n23)cc1` as the compound, how does the survival read?
Answer: 59%

Question: With `COc1ccccc1-c1noc(CCCC(=O)Nc2cc(C)ccc2C)n1` as the compound, how does the survival read?
Answer: 54%

Question: With `COC(=O)c1c(NC(=O)COc2cccc(C(F)(F)F)c2)sc2c1CCCC2` as the compound, how does the survival read?
Answer: 49%

Question: `CCN(CC)c1ccc(C(=O)NCc2ccc3c(c2)CCN3C(=O)c2ccc(F)cc2)cc1` was tested. Which survival did it give?
Answer: 84%

Question: With `CCCOc1ccc(-c2nc(SC)[nH]c(=O)c2C#N)cc1OC` as the compound, how does the survival read?
Answer: 79%

Question: Which survival does the source give for `CC(=O)c1ccc(NS(=O)(=O)c2cnc(N)nc2)cc1` here?
Answer: 6% (active)

Question: How did the survival turn out when `COc1ccc(Cn2ccc3nc(C)c(C(=O)Nc4cccc(SC)c4)cc3c2=O)cc1` was run?
Answer: 95%

Question: Which survival does the source give for `Cc1ccc(Cl)cc1NC(=O)Cn1c(=O)n(Cc2ccc(C(=O)NCc3ccc4c(c3)OCO4)cc2)c(=O)c2ccccc21` here?
Answer: 90%

Question: `COc1cc(C2Nc3c(C)cc(C)cc3-c3cc(C)nn32)cc(OC)c1O` (stereo unspecified) was tested. Which survival did it give?
Answer: 131%

Question: Which survival does the source give for `CCOC(=O)c1cccc(-n2nnc3c(sc4nc(C)c(Br)c(C)c43)c2=O)c1` here?
Answer: 92%

Question: Which survival does the source give for `O=C(CCn1c(=O)c2cccn2c2ccc(F)cc21)NCCc1ccccc1Cl` here?
Answer: 52%

Question: Which survival does the source give for `CCN(CC)C(=O)Cn1nnc2sc(-c3ccccc3)cc2c1=O` here?
Answer: 56%

Question: For `N#C/C(=C\c1ccc(OCc2ccc(Cl)cc2Cl)cc1)c1nc2ccccc2[nH]1`, which survival is on record?
Answer: 103%

Question: How did the survival turn out when `COc1ccc(NC(=O)C(C)n2nc(-c3cc(C)ccc3C)c3c(c2=O)CCCC3)cc1` (stereo unspecified) was run?
Answer: 38% (active)

Question: Which survival does the source give for `CCc1ccc(CNCc2c(C(=O)O)n(Cc3ccc(C)cc3)c3cc(C)ccc23)cc1` here?
Answer: 14% (active)

Question: For `CC1CCc2onc(C(=O)N3CCN(c4ccccc4)CC3)c2C1` (stereo unspecified), which survival is on record?
Answer: 117%

Question: For `COc1ccc2c(C)c(CCC(=O)NCCc3ccccc3OC)c(=O)oc2c1`, which survival is on record?
Answer: 77%

Question: With `O=C(NCCO)C(=O)Nc1c2c(nn1-c1ccc(F)cc1)CSC2` as the compound, how does the survival read?
Answer: 82%

Question: With `COc1ccccc1-c1noc(-c2ccc(NC3CCCC3)c([N+](=O)[O-])c2)n1` as the compound, how does the survival read?
Answer: 43% (active)

Question: `O=C(Nc1nc2n(n1)C(c1ccccc1)C=C(c1ccc(Cl)cc1)N2)c1ccco1` (stereo unspecified) was tested. Which survival did it give?
Answer: 42%

Question: Which survival does the source give for `COc1ccc(C(=O)NNc2ncnc3c2cnn3-c2ccc(C)cc2C)cc1` here?
Answer: 0% (active)

Question: Which survival does the source give for `COc1ccc(CN2C(=O)N(c3ccc(F)cc3)C(=O)C2CC(=O)Nc2cc(OC)cc(OC)c2)cc1` (stereo unspecified) here?
Answer: 81%

Question: How did the survival turn out when `Oc1c(C(c2ccccc2Cl)N2CCCC2)sc2nc(-c3ccco3)nn12` (stereo unspecified) was run?
Answer: 83%

Question: With `CCCCN(CC)C(=O)C1CCC(CNS(=O)(=O)c2cccc3nsnc23)CC1` (stereo unspecified) as the compound, how does the survival read?
Answer: 83%

Question: Which survival does the source give for `CCn1cc(CNC(=O)c2cc(-c3ccc(C)cc3)nc3ccc(Br)cc23)c(C)n1` here?
Answer: 40% (active)

Question: Which survival does the source give for `CCc1ccc(NC(=O)c2ccc3c(O)c(S(=O)(=O)c4ccc(Cl)cc4)c(=O)[nH]c3c2)cc1` here?
Answer: 75%

Question: How did the survival turn out when `COc1ccc(-c2c(C)nn3c(C(F)(F)F)cc(-c4ccccc4)nc23)cc1OC` was run?
Answer: 57%

Question: With `O=C(Nc1nnc(S(=O)(=O)N2CCOCC2)s1)c1ccccc1Cl` as the compound, how does the survival read?
Answer: 79%

Question: For `CC1CCc2c(sc(NC(=O)CCCOc3ccccc3)c2C(N)=O)C1` (stereo unspecified), which survival is on record?
Answer: 78%

Question: Which survival does the source give for `Cc1ccc(Nc2nc3nonc3n3cnnc23)cc1Cl` here?
Answer: 70%

Question: With `CCN(CC)c1cc(C)c2cc(NC(=O)c3ccccc3OC)ccc2n1` as the compound, how does the survival read?
Answer: 7% (active)

Source: PubChem BioAssay AID463173 (ICCB-Longwood Screening Facility, Harvard Medical School, 2010)
